High-throughput results deposited in PubChem BioAssay by National Center for Advancing Translational Sciences (NCATS).
Lassa entry inh: Lassa virus entry inhibition | Potency, µM (doses to about 37.9 µM), for the others: at the highest dose activity change, negative = inhibition, usual class: inhibitors | 300,000 tested, 1.2% active | Lassa virus pseudotype entry inhibition, cell reporter; calls by dose curve; tested in HEK293 cells; also: potency is read from the fitted curve at half-maximal effect; % is scaled to controls: 0 for no effect and ±100 for the full control effect; nearly all actives have a fitted effect of over 50% in size
Pf growth 48h: P. falciparum growth inhibition at 48 hours (one generation); P. falciparum luciferase growth in erythrocytes, 48 h; Potency, µM (top dose mostly 28.7 µM), for inactives: at the top dose activity change, negative = inhibition, most hits filed as inhibitors; 310,000 tested, 5.9% active; also: potency is read from the fitted curve at half-maximal effect; % is scaled to controls: 0 for no effect and ±100 for the full control effect
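A one-generation exposure of luciferase-tagged malaria parasites in RPMI 1640/Albumax erythrocyte culture, 37 C and 5% CO2. Inhibition is inferred from decreased luminescence after adding detection reagent.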
Shiga inhibitor: Shiga toxin inhibition; inhibition, % at 38.7 µM; 290,000 tested, 9.2% active; Vero cells, Shiga toxin protein synthesis inhibition reporter; in the data active = inhibition mostly above about 28%, no sharp cut-off; inactive = mostly below about 43%; also: 0% is about no effect
Cycloheximide cs: counter-screen hit for Shiga toxin inhibitors, cycloheximide. 300,000 tested, 12% active. max response, %. cell reporter, cycloheximide protein synthesis inhibition counterscreen; in the data active = max response mostly above about 13%, no sharp cut-off; inactive = mostly below about 14%; also: read at 38.3 µM for the half of the compounds with a filed dose; 0% is about no effect
Marburg entry inh: inhibitors of Marburg virus binding or cell entry | Marburg virus pseudotyped entry inhibition, cell reporter | Potency, µM (highest dose often 37.8 µM), for the others: at the top dose activity change, negative = inhibition, actives largely listed as inhibitors | 300,000 tested, 1.8% active | AID 540276; calls by dose curve; tested in HEK293 cells; also: potency is read from the fitted curve at half-maximal effect; % is scaled to controls: 0 for no effect and ±100 for the full control effect
Pf growth 96h: P. falciparum growth inhibition at 96 hours; P. falciparum luciferase reporter growth, 96 h; Potency, µM (series often up to 28.7 µM), for inactives: at the top dose activity change, negative = inhibition, usual class: inhibitors; 320,000 tested, 6.9% active; also: potency is read from the fitted curve at half-maximal effect; % is scaled to controls: 0 for no effect and ±100 for the full control effect
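Two parasite generations (96 h, 37 C, 5% CO2) of compound exposure in infected erythrocytes (0.05% parasitemia, 2% hematocrit). Luciferase-reporter P. falciparum; decreased luminescence indicates inhibited growth, aimed at apicoplast-acting delayed death.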
* hit, by the source's call; ? = inconclusive; · = no result shown; ! = not active in a repeat; [ ] = dose if it differs, or a comment. This is a sample that favours compounds with a hit; in the whole collection about 19% have one here. Unless noted, calls follow the shape of the dose curve; as a rule, active = well fitted inhibition curve with a large enough effect; inconclusive = small, poorly fitted or top-dose-only effect, or another doubt; inactive = no such curve, though single readings can be large or run the other way.

SMILES	Lassa entry inh	Pf growth 48h	Shiga inhibitor	Cycloheximide cs	Marburg entry inh	Pf growth 96h
Cc1sc[n+](CC(=O)c2ccc(Br)cc2)c1C	·	13%	-1	7	·	8%
NNC(=O)[C@H](Cc1ccccc1)NC(=O)Nc1ccc2c(c1)OCCO2	21%[46.1 µM]	9.3µM*	-3	2	22%[46.1 µM]	?
Cc1nn(-c2ccccc2)c(Cl)c1/C=N/Nc1nnc(C)c(=O)[nH]1	-17%	55%	8	-3	?	?
Oc1ccc(-c2nc3ccc(Cl)cn3c2Nc2ccc(Cl)cc2)cc1	?	·	·	·	3%[46.1 µM]	·
S=c1[nH]nc(-c2ccco2)n1/N=C/c1ccccn1	·	1%	-12	-2	·	?
COc1ccc(OC)c(-c2cc(C(=O)NCCCn3ccnc3)no2)c1	3%	?	20	-5	5%	?
O=[N+]([O-])c1nn(-c2ccc(Cl)cc2)n(O)c1=NCc1ccccc1	·	172%	61	36*	·	23%
O=C(Cc1cccs1)NCc1ccc2c(c1)OCO2	-3%	40%	53*	17*	9%	28%
Cc1ccc(NC(=O)CN2C(=O)/C(=C3\SC(=S)N(C4CCS(=O)(=O)C4)C3=O)c3ccccc32)cc1 (stereo not drawn)	16%	12%	7	-5	14%	32%
COc1cccc(C2=NCCc3cc4c(cc32)OCO4)c1OC	8%	22%	2	-2	?	1%
CC[C@]1(c2cccc(C)c2)C(=O)N(C(=O)OC)N1C(=O)OC	·	9%	8	6	·	50%
COc1ccc(Cl)cc1NC(=O)CC(C)=O	?	?	-3	-1	-3%	0%
CC(C)C(=O)NC(c1ccc([N+](=O)[O-])cc1)c1c(O)ccc2ccccc12 (stereo not drawn)	-3%	1.9µM*	-8	-2	6%	2.6µM*
COc1ccc(-n2c(C)cc(C(=O)COC(=O)c3cc(NC(=O)c4cccs4)c(OC)c(OC)c3)c2C)cc1	·	1.9µM*	17	-1	-5%	?
CC1CCCCN1CCCNc1ccc(C(CC(N)=O)NC(=O)Cc2cccc3ccccc23)cc1[N+](=O)[O-] (stereo not drawn)	·	?	-13	-2	·	2.1µM*
O=C(c1cccs1)N1CCN(c2ncc(C(F)(F)F)cc2Cl)CC1	?	-21%	22	18	-18%	?
CCCCCNC(=O)c1ccc2c(=O)n(CCCN3CCCC3=O)c(=S)[nH]c2c1	-12%	5.9µM*	-2	16	?	10µM*
Cc1cccc2c(=O)c(C(=O)NCc3cccs3)c[nH]c12	6%	·	·	·	16%	·
CCOC(=O)c1c(C)[nH]c(C(=O)OCc2ccccc2)c1C	?	161%	60*	87*	?	-61%
Fc1ccc(CNc2ncccn2)cc1	8%	18%	20	7	29%[46.1 µM]	-21%
COc1ccc(NS(=O)(=O)c2cc(NC(=O)c3ccc(C)o3)ccc2N2CCCCC2)cc1	?	9.3µM*	-7	-2	?	?
Cc1[nH]n(-c2ccccc2)c(=O)c1/C=N/Nc1nncc(-c2ccccc2)n1	4.1µM*	0.41µM*	2	-1	4.1µM*	0.59µM*
COc1ccc(OC)c(CCNC(=O)CCCn2c(=O)c3cccn3c3ccccc32)c1	27%[46.1 µM]	·	·	·	·	·
C/C(=N\NC(=O)Cc1cccn1C)c1ccco1	11%[46.1 µM]	18%	33	14	9%[46.1 µM]	41%
O=C(Nc1ccccc1C(F)(F)F)N1CCN(c2ccc3nnc(-c4ccc(F)cc4)n3n2)CC1	-24%	12µM*	43	1	?	?
SMILES	Lassa entry inh	Pf growth 48h	Shiga inhibitor	Cycloheximide cs	Marburg entry inh	Pf growth 96h
COC(=O)c1c(NC(=O)c2cccc(S(=O)(=O)N3CCN(C)CC3)c2)sc(C)c1C	33%	?	·	·	?	12µM*
COC(=O)c1ccc(CSc2nc3ccc(C)cc3[nH]2)o1	3%	·	37*	27*	10%	-20%
O=C(CNC(=O)c1sc2ccccc2c1Cl)NC1CC1	21%[46.1 µM]	117%	31	13*	27%[46.1 µM]	98%
COCCNC(=O)c1ccc2c(=O)n(CCCN3CCCC3=O)c(=S)[nH]c2c1	8%	?	-1	-1	19%[46.1 µM]	?
O=C(CNC(=S)N(Cc1ccccc1F)C1CCCCC1)NCC1CCCO1 (stereo not drawn)	4.5µM*	?	21	3	?	11%
C#C[C@]1(O)CC[C@H]2[C@@H]3CCC4=Cc5nc6nc7ccccc7n6cc5C[C@]4(C)[C@H]3CC[C@@]21C	·	3.7µM*	·	·	·	5.2µM*
COc1ccc(OC)c(C2=Nn3c(nnc3-c3cc(OC)ccc3OC)SC2)c1	·	·	-5	12	·	·
CS(=O)(=O)N1CCCc2cc(C(=O)Nc3cccc(C(F)(F)F)c3)ccc21	?	·	·	·	-27%[46.1 µM]	·
